High-throughput results deposited in PubChem BioAssay by National Center for Advancing Translational Sciences (NCATS).
LASV entry inh: blocks Lassa virus binding to or entry into cells; Lassa virus pseudotype entry inhibition, cell reporter; 300,000 compounds, 1.2% hits; Potency, µM (titrated, usually from 37.9 µM), without a hit: at the highest dose activity change, negative = inhibition, actives largely listed as inhibitors; calls by dose curve; tested in HEK293 cells; note: potency is the fitted concentration of half-maximal effect; % is set by controls: 0 for no effect and ±100 for the full control effect; nearly all actives have a fitted effect of over 50% in size
Cycloheximide cs: counter-screen for Shiga toxin inhibitors: cycloheximide protein synthesis inhibition | 300,000 compounds, 12% hits | max response, % | cell reporter, cycloheximide protein synthesis inhibition counterscreen; in the data active = max response mostly above about 13%, no sharp cut-off; inactive = mostly below about 14%; note: read at 38.3 µM for the half of the compounds with a filed dose; 0% is about no effect
Marburg entry inh: blocks Marburg virus binding to or entry into cells. Potency, µM (highest dose often 37.8 µM), for inactives: top-dose activity change, negative = inhibition, hits mostly inhibitors. 300,000 compounds, 1.8% hits. Marburg virus pseudotyped entry inhibition, cell reporter; calls by dose curve; tested in HEK293 cells; note: potency is the fitted concentration of half-maximal effect; % is set by controls: 0 for no effect and ±100 for the full control effect
Shiga inhibitor: inhibitors of Shiga toxin in Vero cells | Vero cells, Shiga toxin protein synthesis inhibition reporter | inhibition, % at 38.7 µM | 290,000 compounds, 9.2% hits; in the data active = inhibition mostly above about 28%, no sharp cut-off; inactive = mostly below about 43%; note: 0% is about no effect
The depositor's hits bear a star; u = inconclusive; x = no result shown; ! = a repeat was not active; [ ] = remark or other dose. In the library only some 12% were active in any assay of this set; here they are far more common.

SMILES	LASV entry inh	Cycloheximide cs	Marburg entry inh	Shiga inhibitor
CSc1nncc(/C(C)=N\Nc2cccc(C)c2)n1	8.6%	5.8	9.2%	20.0
O=C(CSc1nnc(-c2ccccc2)o1)N1CCCC1	24.9%	15.3*	27.4%[46.1 µM]	58.5
CC(=O)C(C(C)=O)c1c(Cl)c(O)c(O)c2c(C(=O)c3ccccc3)coc12	7.08µM*	11.2	u	3.2
Nc1[nH]c(N=NC(=O)c2ccccc2)c2ccccc12	u	52.8*	u	83.7*
O=C(Nc1cnc2ccccc2c1)c1ccncc1	x	73.2*	x	183.2*
Cn1c(SCC(=O)NC(=O)Nc2ccccc2)nnc1-c1ccncc1	10.0%[46.1 µM]	-0.3	20.9%[46.1 µM]	-3.5
CCc1ccccc1N(C)S(=O)(=O)c1ccc(-c2cc(C)no2)s1	x	-1.7	x	12.3
Cn1ccc(NC(=O)Nc2ccc(Cl)cc2Cl)n1	u	51.5*	8.6%	21.8*
O=C1C2C3C=CC(C2C(=O)N1CCO)C1C(=O)N(CCO)C(=O)C31 (configuration not stated)	x	-2.4	x	-6.9
O=C(N/N=C/c1ccc([N+](=O)[O-])cc1)c1cnccn1	u	7.1	-2.5%	-4.9
CC(=O)Nc1ccc2oc(-c3cc(F)c(F)cc3Cl)nc2c1	u	32.2*	-3.0%	180.7*
COc1ccc(Cl)cc1NC(=O)C/C(C)=N/NC(=O)c1ccc(O)cc1	u	31.1*	2.6%	68.2*
Cc1cc(N2CCN(c3nc(-c4ccccc4)cs3)CC2)c2ccccc2n1	u	-2.2	-15.0%	-6.4
COc1cccc(C(=O)Nc2nnc(-c3ccccc3)s2)c1OC	x	42.9*	x	41.0*
CC1Cc2nc(SCC(=O)NCc3ccccc3)n(Cc3ccccc3)c(=O)c2S1 (configuration not stated)	x	5.3	x	23.1
CCc1nc2ccccc2c(C(=O)Nc2ccc(F)cc2)c1C	x	14.9	x	27.4
COc1cc(C(=O)O)ccc1Cl	x	12.6	x	28.9
CC(C)(C)OC(=O)NS(=O)(=O)Nc1ccccc1Br	x	13.4	x	-7.6
COc1ccccc1N1CCN(C(=O)c2cc3c(C)nc4ccccc4c3o2)CC1	11.2µM*	-1.2	u	-3.9
NC1=Nc2cccc3cccc1c23	1.4%	8.2	u	-3.9
CC(SCCc1ccccn1)C(=O)O (configuration not stated)	18.4%	1.1	6.4%	-3.4
COc1ccc(-c2nnc(SCC(=O)N3CCCC3)o2)c(OC)c1	22.0%	18.0	31.3%[46.1 µM]	46.4*
Cc1ccc(CNC(=O)CCCc2cn(C)c3ccccc23)cc1	x	-1.6	x	2.6
Cn1c(=O)n(C)c2cc(NS(=O)(=O)c3ccc(C(C)(C)C)cc3)c(NCc3ccccc3)cc21	1.3%[46.1 µM]	x	3.4%[46.1 µM]	x
CCN1C(=O)N(C)[C@@H](c2ccccc2)C(C(C)=O)=C1C	x	x	12.6%[14.2 µM]	x
SMILES	LASV entry inh	Cycloheximide cs	Marburg entry inh	Shiga inhibitor
Cc1ccc(S(=O)(=O)CC(=O)c2cc3cccc(C)c3oc2=O)cc1	x	-1.1	x	-6.1
O=C(c1ccccc1)N1N=C(c2cccs2)CC1c1ccccc1O (configuration not stated)	x	-1.7	x	10.9
Cc1ccc(NC(=S)Nc2ccccn2)c(C)c1	u	47.6*	3.98µM*	81.6*
Cc1cc(=O)oc2cc(OCC3CC(c4ccc(Cl)cc4)=NO3)ccc12 (configuration not stated)	-20.7%	8.3	-27.7%	14.3
Cc1ccc2cc(CCNC(=O)c3cccs3)c(=O)[nH]c2c1C	u	44.6*	u	47.4*
CCCOc1ccc(OCCSc2nnc(N)s2)cc1	3.3%	25.6*	21.5%	94.6*
O=C(CSc1nnc(-c2ccco2)n1Cc1ccccc1)c1ccc(F)cc1	2.4%	36.2*	-0.6%	60.2*
CCN(CC)C(=O)c1sc2c(c1C)c(=O)n(-c1ccc(Cl)c(Cl)c1)c(=O)n2Cc1cc(=O)n2c(C)cccc2n1	9.6%[46.1 µM]	x	x	x
Cc1nnc(N/N=C/c2c(Cl)cccc2Cl)n1N	1.0%	12.4	u	39.3
COc1ccccc1CNC(=O)COC(=O)c1cccnc1SCC(=O)NCc1ccccc1OC	11.6%	29.3*	-17.7%	67.9*
CN1CCc2cc(O)c(O)cc2C(c2ccccc2)C1 (configuration not stated)	u	x	12.6µM*!	x
COC(=O)N1N=C(c2ccccc2)CC1(O)C(F)(F)F (configuration not stated)	9.0%	38.6*	4.2%	105.6*
CNc1ccc(-c2nc(-c3ccncc3)no2)cc1[N+](=O)[O-]	-1.3%[46.1 µM]	x	13.5%[46.1 µM]	x
CC(Sc1nnc(-c2ccccc2)c(-c2ccccc2)n1)C(=O)N1CCc2ccccc21 (configuration not stated)	u	-0.9	11.2µM*	1.7
COc1cccc(OC)c1C(=O)Nc1nnc(C)s1	12.6%[46.1 µM]	x	x	x
Cc1ccc(Cn2c(=N)n(CC(O)c3ccco3)c3ccccc32)cc1 (configuration not stated)	-20.8%	-4.5	11.2µM*	-20.6
Cc1ccc2c(c1)COc1c3ccc(C(=O)O)cc3nn1-2	x	-3.9	x	-8.4
Cc1cc2occ(CC(=O)NCc3cccs3)c2cc1C(C)C	-13.0%	-2.3	u	17.1
O=C(CSc1nnc(-c2c[nH]c3ccccc23)o1)N1CCCCC1	-15.4%	25.8*	u	69.7*
N#Cc1nc(Cc2ccccc2)oc1NCc1cccnc1	-10.8%	-1.2	5.3%	-5.7
Cc1ccc(NC(=O)CCNC(=O)c2ccc([N+](=O)[O-])cc2)cc1C	-26.9%[46.1 µM]	-1.8	6.1%[46.1 µM]	-3.9
CC(C)NC(=O)CCSc1nc(-c2ccc3c(c2)OCO3)cc(C(F)(F)F)n1	u	x	12.9%[46.1 µM]	x
COc1ccc(C(=O)Nc2ccc(C(=O)Nc3nccs3)cc2)cc1[N+](=O)[O-]	-3.5%	-3.9	2.3%	-8.7
Cc1nc2sccn2c(=O)c1S(=O)(=O)N1CCN(c2ccc(F)cc2)CC1	2.0%[46.1 µM]	1.7	x	0.3
COC(=O)c1cc(C(=O)Nc2nnc(C3CC3)s2)cc([N+](=O)[O-])c1	-4.2%	1.6	-3.1%	1.8
SMILES	LASV entry inh	Cycloheximide cs	Marburg entry inh	Shiga inhibitor
CCc1nc(SCC(=O)N2CCCc3ccccc32)c2oc3ccccc3c2n1	18.3µM*	-2.4	u	4.9
CC(=O)N(Cc1ccco1)c1nc(C(=O)Nc2ccc(Cl)cc2)c(C)s1	-3.6%	45.6*	-5.3%	95.1*
CC(C)c1ccc(C(CC(=O)O)N2Cc3ccccc3C2=O)cc1 (configuration not stated)	x	-3.8	x	-12.8
C=CCc1ccccc1OCCn1nnc2ccccc21	x	7.5	x	x
Fc1ccccc1N1CCN(c2nc3ccccc3n3nnnc23)CC1	-2.8%	14.3*	u	23.1
Cn1c(CCNS(=O)(=O)c2ccccc2)nnc1SCc1cccnc1	18.5%[46.1 µM]	-2.0	21.0%[46.1 µM]	20.6
